Assay results as given in PubChem BioAssay (NCATS).
Several values for one entry are separate records, joined by “and”; a condition that tells them apart may be missing. Identical values can stand only once. Records with an inconclusive call do not appear. Activity calls are given as the source filed them. Calls follow the shape of the dose curve; as a rule, active = well fitted curve in the direction sought with a large enough effect; inconclusive = small, poorly fitted or top-dose-only effect, or another doubt; inactive = no such curve, though single readings can be large; an effect the other way counts as inactive or inconclusive.

Experiments:
[1] = biological target: Cellular tumor antigen p53 (Homo sapiens) (UniProt P04637); assay: Primary qHTS for small molecule compounds that upregulate eGFP-tagged delta133p53alpha (in N-terminal) cells. (AID 2060322); conditions: NCI-H358 eGFP-delta133p53alpha fluorescence, 24 h; activation: active compounds read high; also: nearly all actives have a fitted effect of over 75% in size;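 as to activation: cells pre-induced with doxycycline then dosed without doxycycline; series mostly up to about 56 µM; 0% = DMSO vehicle and 100% = reference activator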
Chain of Cellular tumor antigen p53 (Homo sapiens) (P04637 whole entry, looked up): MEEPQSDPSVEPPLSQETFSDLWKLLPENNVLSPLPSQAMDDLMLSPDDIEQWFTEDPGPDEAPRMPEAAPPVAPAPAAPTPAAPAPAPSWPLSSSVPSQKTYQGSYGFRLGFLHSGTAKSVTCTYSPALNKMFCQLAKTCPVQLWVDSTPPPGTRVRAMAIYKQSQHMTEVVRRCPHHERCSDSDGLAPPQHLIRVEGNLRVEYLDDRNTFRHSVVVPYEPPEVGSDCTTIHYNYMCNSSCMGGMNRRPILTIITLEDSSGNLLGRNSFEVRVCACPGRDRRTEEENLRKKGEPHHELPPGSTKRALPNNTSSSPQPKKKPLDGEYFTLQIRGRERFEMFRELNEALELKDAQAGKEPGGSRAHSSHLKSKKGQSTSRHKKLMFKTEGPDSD
Procedure, shortened: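 NCI-H358 cells pre-induced 24 h with 10 ng/ml doxycycline for eGFP-delta133p53alpha, plated dox-free and exposed 24 h at 37C to titrated compounds. Fixed, Hoechst-stained; gated GFP peak intensity by laser scanning cytometry, normalized to DMSO (0%) and 57.5 uM 5-azacytidine (100%).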

[2] = BET inhibitor-based combinations targeting novel dependencies in MECOM-rearranged (r) AML: SET-2 cell line (AID 2202231); conditions: SET-2 AML cells viability, CellTiter-Glo luminescence, 48 h; viability: active compounds read low, concentration not given here; also: nearly all actives have a fitted effect of over 35% in size;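 as to viability: plate controls were DMSO treated cells for no effect and wells without cells for full effect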
Procedure, shortened: (§1)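 Luminescent ATP readout (CellTiter-Glo) after 48 hr drug exposure gives viability. Curves span 11 concentrations and are normalized to DMSO and empty wells. Activity is reported as area under the curve and its Z-transform within each cell line.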

[3] = BET inhibitor-based combinations targeting novel dependencies in MECOM-rearranged (r) AML: OCI-AML3 cell line (AID 2202232); conditions: Potency: OCI-AML3 viability; also: nearly all actives have a fitted effect of over 35% in size;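 as to viability (% of control): series mostly up to about 46 µM; plate controls were DMSO vehicle wells for no effect and wells without cells for full effect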
Procedure, shortened: as §1

[4] = BET inhibitor-based combinations targeting novel dependencies in MECOM-rearranged (r) AML: MV-4-11 cell line (AID 2202233); also: nearly all actives have a fitted effect of over 45% in size
Procedure, shortened: (§2)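 Luminescent ATP readout (CellTiter-Glo, 15 min at room temperature) after 48 hr drug exposure gave viability. Dose-response curves, normalized to DMSO and empty-well controls, were summarized as area under the curve and its mean-centred Z-score.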

[5] = BET inhibitor-based combinations targeting novel dependencies in MECOM-rearranged (r) AML: HNT-34 cell line (AID 2202234); also: nearly all actives have a fitted effect of over 35% in size;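 as to viability (% of control): plate controls were vehicle wells for no effect and cell-free wells for full effect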
Procedure, shortened: as §2

[6] = BET inhibitor-based combinations targeting novel dependencies in MECOM-rearranged (r) AML: AML-191 cell line (AID 2202236; also: nearly all actives have a fitted effect of over 35% in size;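 as to viability (% of control): plate controls were vehicle wells for no effect and wells without cells for full effect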)
Procedure, shortened: as §1

[7] = BET inhibitor-based combinations targeting novel dependencies in MECOM-rearranged (r) AML: AML-194 cell line (AID 2202237; also: nearly all actives have a fitted effect of over 40% in size;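 as to viability (% of control): plate controls were vehicle wells for no effect and wells without cells for full effect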)
Procedure, shortened: as §1

[8] = BET inhibitor-based combinations targeting novel dependencies in MECOM-rearranged (r) AML: UCSD-AML1 cell line (AID 2202235); also: nearly all actives have a fitted effect of over 40% in size;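 as to viability (% of control): series mostly up to about 46 µM; plate controls were DMSO vehicle wells for no effect and blank wells for full effect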
Procedure, shortened: as §2
Potency is read from the fitted curve at half-maximal effect.

O=C1C[C@@H](c2ccc(O)cc2)Oc2cc(O)cc(O)c21
inactive: activation [1] -17.7% | viability [2] 109% | Potency [3] | Potency [4] | Potency [5] | Potency [6] | Potency [7]

COc1cc(NC(=O)c2ccc(-c3ccc(Cl)cc3)o2)cc(OC)c1
inactive: activation [1] 1.2% | viability [2] 110% | Potency [3] | Potency [4] | Potency [5] | Potency [6] | Potency [7]

Cn1cc(C2=C(c3c4n(c5ccccc35)CCC(CN)C4)C(=O)NC2=O)c2ccccc21 (centres undefined)
inactive: viability [2] 103% | viability (% of control) [3] 88.4% [at 8.46 µM] | viability (% of control) [8] 97.4% [at 8.46 µM] | viability (% of control) [7] 98.9% [at 8.46 µM]
active: Potency [1] 27.3 µM | Potency [4] 4.81 µM | Potency [5] 5.39 µM

CC(C)(C)COc1ccc(-n2cc(C(=O)O)cn2)cc1C#N
active: Potency [3] 10.5 µM
inactive: activation [1] -16.6% | viability [2] 95.2% | Potency [4] | Potency [5] | Potency [7]

CC(C)Oc1cc(Nc2nc(N[C@@H](C)c3ccc(F)cn3)ncc2Cl)[nH]n1
active: Potency [1] 24.3 µM | Potency [2] 18.6 µM | Potency [3] 16.6 µM | Potency [4] 0.0934 µM | Potency [5] 16.6 µM | Potency [6] 0.417 µM

Cc1ccc(C(=O)c2cc(O)c(O)c([N+](=O)[O-])c2)cc1
inactive: activation [1] 1.67% and 0.973% | viability [2] 104% | Potency [3] | Potency [4] | Potency [5] | Potency [7]

Cc1cc2nc3c(=O)[nH]c(=O)nc-3n(CC(O)C(O)C(O)CO)c2cc1C (centres undefined)
inactive: activation [1] -37.4% | viability [2] 106% | Potency [3] | Potency [4] | Potency [5] | Potency [6] | Potency [7]

O=C(NCCCCN1CCOCC1)c1cc2ccccc2o1
inactive: activation [1] 15.9% | viability [2] 111% | Potency [3] | Potency [4] | Potency [5] | Potency [6] | Potency [7]

CC(C)(Sc1cc(C(C)(C)C)c(O)c(C(C)(C)C)c1)Sc1cc(C(C)(C)C)c(O)c(C(C)(C)C)c1
inactive: activation [1] 5.08% and 14.9% | viability [2] 103% | Potency [3] | Potency [4] | Potency [5] | Potency [8]
active: Potency [7] 13.2 µM

OC(c1cc(C(F)(F)F)nc2c(C(F)(F)F)cccc12)C1CCCCN1 (centres undefined)
inactive: activation [1] -0.154%
active: Potency [2] 26.3 µM | Potency [3] 18.6 µM | Potency [4] 20.9 µM | Potency [5] 23.5 µM | Potency [6] 23.5 µM

CC1CNc2c(cccc2S(=O)(=O)N[C@@H](CCCN=C(N)N)C(=O)N2CC[C@@H](C)C[C@@H]2C(=O)O)C1 (some centres undefined)
inactive: activation [1] 8.55% | viability [2] 116% | Potency [3] | Potency [4] | Potency [5] | Potency [8] | Potency [7]

CN(C)CC/C=C1/c2ccccc2COc2ccc(CC(=O)O)cc21
inactive: activation [1] -13% | viability [2] 121% | Potency [3] | Potency [4] | Potency [5] | Potency [6] | Potency [7]

COc1ccc2c3n(c(=NC(=O)c4cccnc4)nc2c1OC)CCN3
inactive: activation [1] -16.5% | viability [2] 112%
active: Potency [3] 0.235 µM | Potency [4] 0.148 µM | Potency [5] 0.332 µM | Potency [6] 0.468 µM | Potency [7] 1.18 µM

CCCCCCCCc1ccc(CCC(N)(CO)CO)cc1
inactive: activation [1] 2.16%
active: Potency [2] 26.3 µM | Potency [3] 13.2 µM | Potency [4] 14.8 µM | Potency [5] 18.6 µM | Potency [6] 16.6 µM | Potency [7] 14.8 µM

Cc1cccc(-c2[nH]c(C(C)(C)C)nc2-c2ccc3c(c2)OCO3)n1
active: Potency [2] 16.6 µM | Potency [3] 3.72 µM | Potency [4] 2.95 µM | Potency [5] 6.61 µM | Potency [6] 6.61 µM | Potency [7] 6.61 µM
inactive: activation [1] -10.9%

COc1c(C)c2c(c(O)c1C/C=C(\C)CCC(=O)OCCN1CCOCC1)C(=O)OC2
inactive: activation [1] -10.7%
active: Potency [2] 1.32 µM | Potency [3] 1.32 µM | Potency [4] 0.662 µM | Potency [8] 1.18 µM | Potency [6] 1.32 µM

O=c1[nH]c(=O)n(C2CCCO2)cc1F (centres undefined)
inactive: activation [1] -1.88% | viability [2] 111% | Potency [3] | Potency [5] | Potency [7]
active: Potency [4] 20.9 µM

O=C(NCCS(=O)(=O)c1ccc(C(F)(F)F)cn1)c1ccc(Cl)cc1
inactive: activation [1] 6.23% | viability [2] 108% | Potency [3] | Potency [4] | Potency [5] | Potency [6] | Potency [7]

Nc1ccc(S(N)(=O)=O)cc1
inactive: activation [1] -29.9% and 4.8% | viability [2] 93.8% | Potency [3] | Potency [4] | Potency [5] | Potency [8] | Potency [7]

C[C@@H](CN1CC(=O)NC(=O)C1)N1CC(=O)NC(=O)C1
inactive: activation [1] -3.95% and 20.4% | viability [2] 92.4% | Potency [5]
active: Potency [3] 18.6 µM | Potency [4] 14.8 µM | Potency [6] 13.2 µM | Potency [7] 16.6 µM
